Measured values from PubChem BioAssay.
Calls of active or inactive are those of the source.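 Rule for the calls: active = at least 20% inhibition of 6-phosphogluconate dehydrogenase activity; inactive = the rest.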

biological target: 6-phosphogluconate dehydrogenase, decarboxylating (Homo sapiens) (UniProt P52209); experiment: 6PGD enzyme inhibitors, primary screen, biochemical, human, recombinant enzyme, NADPH absorbance (AID 1159550); conditions: recombinant 6PGD, NADPH absorbance 341 nm; at 10 µM; hits give high values
Sequence (P52209 whole entry, looked up): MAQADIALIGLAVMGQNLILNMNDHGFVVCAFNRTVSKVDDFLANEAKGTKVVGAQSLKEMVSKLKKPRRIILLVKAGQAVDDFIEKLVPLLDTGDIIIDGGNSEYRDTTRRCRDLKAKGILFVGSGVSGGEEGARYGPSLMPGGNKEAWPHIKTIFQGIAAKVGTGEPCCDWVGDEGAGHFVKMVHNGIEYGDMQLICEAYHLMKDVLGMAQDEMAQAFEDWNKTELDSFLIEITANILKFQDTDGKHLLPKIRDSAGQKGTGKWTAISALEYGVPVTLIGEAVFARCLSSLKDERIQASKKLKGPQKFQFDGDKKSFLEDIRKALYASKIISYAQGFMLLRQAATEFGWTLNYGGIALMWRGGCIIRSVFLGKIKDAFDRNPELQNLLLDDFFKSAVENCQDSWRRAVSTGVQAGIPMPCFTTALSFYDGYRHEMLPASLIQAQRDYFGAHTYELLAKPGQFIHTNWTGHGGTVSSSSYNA

Q: For `c1cc2c(cc1[C@H]1OC[C@@H]3[C@H]1CO[C@H]3c1ccc3c(c1)OCO3)OCO2`, which inhibition is on record?
A: Its inhibition is -14.7% (inactive).

Q: Which inhibition does the source give for `C[C@]12CC[C@@H](OS(=O)(=O)O)C[C@@H]1CC[C@@H]1[C@@H]2CC[C@]2(C)C(=O)CC[C@@H]12` here?
A: Its inhibition is 5.35% (inactive).

Q: Which inhibition does the source give for `CC[C@H]1/C=C\C=C\C[C@H](C)[C@@H](O)[C@](C)(O)C(=O)[C@H](C)[C@@H](O)C(C)C(=O)[C@H](C)[C@H](O)[C@@H](C)/C=C/C(=O)OC2C(C)[C@H](CC1)O[C@@]1(CC[C@@H](C)[C@@H](CC(C)O)O1)[C@@H]2C` (some centres undefined) here?
A: The inhibition was -4.41% (inactive).

Q: For `C=C1[C@@H]2CC[C@H]3[C@]4(C)C[C@H](O[C@@H]5O[C@H](CO)[C@@H](OS(=O)(=O)O)[C@H](OS(=O)(=O)O)[C@H]5OC(=O)CC(C)C)C[C@@H](C(=O)O)[C@H]4CC[C@]3(C2)[C@H]1O`, which inhibition is on record?
A: The inhibition was 5.29% (inactive).
